Assay outcomes as filed in PubChem.
Compounds with a hit are over-represented: about 7.3% of the library has one in this group of screens.
Tau ThT inhib – blocks human tau fibril formation measured by thioflavin T; AID 1460; Potency, µM (doses to about 57.4 µM), for inactives: at the top dose activity, negative = inhibition, actives largely listed as inhibitors; 270,000 compounds, 2.1% hits; recombinant tau K18 P301L, heparin-induced fibrillization, ThT fluorescence; P10636; also: nearly all actives have a fitted effect of over 55% in size
Target sequence (P10636 561-689 P618L limits assumed): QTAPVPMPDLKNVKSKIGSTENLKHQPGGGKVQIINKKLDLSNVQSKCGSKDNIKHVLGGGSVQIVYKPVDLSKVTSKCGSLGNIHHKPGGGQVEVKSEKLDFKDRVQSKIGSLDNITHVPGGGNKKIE
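Recombinant human tau K18 fragment […] carrying P301L, 15 uM unlabeled plus 0.24 uM Alexa 594-labeled, was fibrillized with 20 uM heparin in 100 mM sodium acetate pH 7 for 6 hr at 37 C; 30 uM ThT fluorescence read after 1 hr.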
Tau fluor counter – counter-screen for tau fibril formation inhibitors | 280,000 compounds, 0.93% hits | tau K18 P301L (four-repeat tau fragment) Alexa594 fluorescence, heparin fibrillization | Potency, µM (titrated, usually from 57.7 µM), without a hit: top-dose activity change, negative = decrease; also: nearly all actives have a fitted effect of over 55% in size
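Human K18 P301L tau (15 uM unlabeled plus 0.24 uM Alexa 594-labeled, final) in 100 mM sodium acetate pH 7 was mixed with compound and 20 uM heparin and incubated 6 hr at 37 C.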
Gal4-VP16 FLuc – counter-screen for ROR gamma inhibitors: Gal4-VP16 reporter | Drosophila S2 Gal4-VP16 UAS-luciferase, luminescence, 20 h | Potency, µM (highest dose often 53.6 µM), for inactives: top-dose activity, negative = inhibition, hits mostly inhibitors | 310,000 compounds, 3.5% hits | AID 2546;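 also: Gal4-VP16 expression switched on by copper sulfate through the metallothionein promoter; nearly all actives have a fitted effect of over 50% in size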
Tau FP inhib – blocks human tau fibril formation measured by polarization; P10636; K18 P301L tau heparin fibrillization, Alexa594 FP, 6 h; Potency, µM (titrated, usually from 57.7 µM), without a hit: at the highest dose activity, negative = inhibition, actives largely listed as inhibitors; 280,000 compounds, 0.39% hits; AID 1468; also: nearly all actives have a fitted effect of over 55% in size
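FP of Alexa 594-tau after heparin (20 uM) induction. Substrate: human K18 P301L, 15 uM unlabeled, 0.24 uM labeled. Buffer 100 mM sodium acetate pH 7. 6 hr, 37 C.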
RORgamma inh – ROR gamma (mouse) transcription inhibition. P51450. Drosophila S2 Gal4-RORgamma UAS-luciferase reporter, 20 h. Potency, µM (doses to about 53.6 µM), for the others: at the highest dose activity change, negative = inhibition, usual class: inhibitors. 310,000 compounds, 5.4% hits. AID 2551; also: nearly all actives have a fitted effect of over 60% in size
Target sequence (P51450 whole entry, looked up, the tested form may be a part): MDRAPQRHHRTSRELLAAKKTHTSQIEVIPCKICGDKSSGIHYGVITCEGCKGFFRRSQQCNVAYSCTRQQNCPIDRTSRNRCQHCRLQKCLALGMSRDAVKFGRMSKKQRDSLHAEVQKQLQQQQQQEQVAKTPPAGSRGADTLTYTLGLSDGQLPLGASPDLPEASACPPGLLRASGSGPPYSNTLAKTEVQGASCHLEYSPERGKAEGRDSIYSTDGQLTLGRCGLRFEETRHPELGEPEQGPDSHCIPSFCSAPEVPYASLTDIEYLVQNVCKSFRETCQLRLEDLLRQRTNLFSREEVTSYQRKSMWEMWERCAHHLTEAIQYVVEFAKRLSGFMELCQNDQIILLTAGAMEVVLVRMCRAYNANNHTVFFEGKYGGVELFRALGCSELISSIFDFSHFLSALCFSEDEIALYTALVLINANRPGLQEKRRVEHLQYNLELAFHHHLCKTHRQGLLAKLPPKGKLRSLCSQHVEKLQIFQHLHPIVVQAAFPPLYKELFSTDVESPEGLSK
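A Gal4/UAS one-hybrid system in insect cells: metallothionein-promoter Gal4–ROR gamma fusion plus Photinus luciferase reporter. Copper sulfate 700 uM final, 20 hr ambient incubation, luminescent detection after 10 min with reagent.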
An asterisk follows results filed as active; ? = inconclusive; . = no result shown; [ ] = remark or other dose. Calls follow the shape of the dose curve; as a rule, active = well fitted curve in the direction sought with a large enough effect; inconclusive = small, poorly fitted or top-dose-only effect, or another doubt; inactive = no such curve, though single readings can be large; an effect the other way counts as inactive or inconclusive. % is scaled to controls: 0 for no effect and ±100 for the full control effect; potency is read from the fitted curve at half-maximal effect.

SMILES | Tau ThT inhib | Tau fluor counter | Gal4-VP16 FLuc | Tau FP inhib | RORgamma inh
O=C(Nc1cc(Sc2ccccn2)cc([N+](=O)[O-])c1)c1ccc(Cl)cc1 | -14% | 10µM*[quencher] | 16% | -9% | 20%
O=C(N/N=C/c1ccc(-c2cccc(C(F)(F)F)c2)o1)c1cccc(F)c1 | -6% | ? | 1.3µM* | ? | 2µM*
Cc1ccccc1C(=O)Nc1ccc2c(c1)OCCO2 | . | . | ? | . | 8.9µM*
Cc1ccc(CNC(=O)C2CCCN(S(=O)(=O)c3cn(C)cn3)C2)cc1 (configuration not stated) | 3% | 3% | . | 4% | .
CCCCCCCCCCCCC/C=C/[C@@H](O)[C@H](CO)NC(=O)CCCCCCC | 3% | 7% | 3% | 1% | -34%
C=CCNC1=C2C[C@@H](C)C[C@H](OC)[C@H](O)[C@@H](C)/C=C(\C)[C@H](OC(N)=O)[C@@H](OC)/C=C/C=C(\C)C(=O)NC(=CC1=O)C2=O | -24%[11.5 µM] | -21%[11.6 µM] | -4%[10 µM] | 7%[11.6 µM] | ?
CCOC(=O)/C(=N/Nc1ccc(Cl)cc1)Sc1nnnn1-c1ccc(C)cc1 | -9% | -21% | ? | 7% | 6.3µM*
CCn1ncc(C2=NOC(C(=O)Nc3ccc4c(c3)OCO4)C2)c1C (configuration not stated) | -12% | -10% | 16µM* | 0% | 14%
COc1ccc(CN2CCc3nc(SCC(=O)Nc4cc(C)cc(C)c4)[nH]c(=O)c3C2)cc1 | 4% | -6% | . | -3% | .
CCOc1cc(NC(=S)Nc2ccccc2OC)c(OCC)cc1NC(=O)c1ccccc1C | -10% | ? | 2.2µM* | 14% | 1.8µM*
CCOc1ccc(C(=O)Nc2ccc(N3CCCC3)cc2)cc1 | 8.9µM* | ? | -7% | 6% | 26%
Cc1cc(C)nc(Nc2n[nH]c(-c3ccccc3Br)n2)n1 | -9% | -5% | ? | 2% | 14µM*
COCCn1c(=S)[nH]c2sc3c(c2c1=O)CCC(C)C3 (configuration not stated) | . | . | 1.3µM* | . | 1.1µM*
Cc1cccc(NC(=O)c2oc3ccccc3c2NC(=O)Cc2coc3ccc(C(C)C)cc23)c1 | 10% | -17% | . | ? | .
CCc1ccc(N=c2c([N+](=O)[O-])nn(-c3ccc4c(c3)OCCO4)n2O)cc1 | 11µM* | ? | ? | 11% | 28%
COc1ccc(-c2cc(C3C4C=CCCC4(C)C(=O)N3Cc3ccccc3)ccc2F)cc1OC (configuration not stated) | . | . | -1% | . | 18%
Cc1cc2nc(/N=C(\N)NC(=O)C(C)C)nc(C)c2cc1C | ? | -15% | -1% | -8% | -33%
Cc1cc(C)c(S(=O)(=O)/N=C2/C=C(Sc3ncn[nH]3)C(=O)c3ccccc32)cc1C | 3% | 4% | 3.2µM* | -1% | 4µM*
Cc1ccc(NC(=O)C2C3CCC(O3)C2C(=O)O)cc1Cl (configuration not stated) | . | . | -10% | . | 5%
O=C(Nc1ccc(N2CCCC2)cc1)C(Cl)c1ccccc1 (configuration not stated) | 25µM* | ? | 3% | 32µM* | -12%
CC(=O)c1c(N2CCN(c3ccccn3)CC2)nc(=S)n(-c2ccccc2)c1C | ? | 5% | -5% | 1% | 1%
Cc1onc(-c2ccccc2)c1C(=O)NNC(=S)NC(=O)/C=C/c1ccccc1 | 4% | 1% | ? | 1% | 5.6µM*
CCCCN(c1ccccc1)S(=O)(=O)c1cccc2cccnc12 | . | -21% | 14µM* | 6% | -35%
O=C(NC(=S)Nc1ccc(Oc2ccc(Cl)cc2)cc1)c1ccccc1 | -15% | -24% | 7.9µM* | -16% | 3.5µM*
Cc1ccc(/C=C/C(=O)O)cc1S(=O)(=O)N1CCCCC1 | 1% | 0% | 2% | -13% | 13%
SMILES | Tau ThT inhib | Tau fluor counter | Gal4-VP16 FLuc | Tau FP inhib | RORgamma inh
CC(=O)c1c(C)[nH]c(-c2ccccc2)nc1=S | ? | -17% | ? | -6% | 3.2µM*
COc1ccc(/C=C/C(=O)Nc2ccc3nc(N4CCCCC4)cc(C)c3c2)cc1OC | 2.8µM* | 7.9µM*[quencher] | . | ? | .
O=C(C[n+]1ccccc1)N/N=C/c1ccc(F)cc1 | -2% | 3% | 4% | 4% | 13%
C[C@H](NC(=O)c1nc[nH]c1C(=O)N[C@@H](CCCCNC(=O)OC(C)(C)C)C(=O)OC(C)(C)C)c1ccccc1 | -6% | -16% | 11µM* | -9% | 5.6µM*
COc1cc([N+](=O)[O-])cc(/C=N/NC(=O)C(C)Nc2cccc(C)c2)c1O (configuration not stated) | 11µM* | -23% | 1.1µM* | 9% | 0.89µM*
O=C(OCC(=O)N(C1CCCCC1)C1CCCCC1)c1ccccc1O | . | . | -2% | . | 19%
COCCN(C(=O)COC(=O)c1ccc(C=O)cc1)c1c(N)n(Cc2ccccc2)c(=O)[nH]c1=O | . | . | 1% | . | ?
CCOc1cccc(C(=O)c2ccc(O)c(O)c2O)c1 | 22µM* | ? | 4% | ? | -32%
O=c1ccc(-c2n[nH]c(=S)n2-c2ccc(F)c(Cl)c2)n[nH]1 | 1% | -6% | 7% | -12% | -38%
O=[N+]([O-])c1cccn2cc(-c3ccc(Br)cc3)nc12 | 5µM* | -14% | -4% | 10% | ?
CCN(CC)C(=S)SCC(=O)Nc1nc(-c2ccccc2)c(-c2ccccc2)o1 | -3% | -18% | 8.9µM* | -7% | 4.5µM*
CC(=O)OC1CCC2(C)C(=CCC3C2CCC2(C)C3C[C@@H]3O[C@]32C(C)=O)C1 (some centres not stated) | -10% | -8% | -1% | 2% | 16%
CCc1ccc(OCC(=O)NC(=S)Nc2ccc(Br)c(C)n2)cc1 | -18% | -17% | 5% | -7% | -26%
C/C(=N/Nc1nc(-c2ccccc2)cc(-c2ccccc2)n1)c1ccc(N)cc1 | ? | ? | ? | 0% | 10µM*
Cc1cccc(C(C)C)c1NC(=O)c1cc2ccccc2o1 | . | . | 23% | . | -4%
Cc1ccc([C@H]2Nc3ccc(S(=O)(=O)Nc4cccc(Cl)c4C)cc3[C@H]3C=CC[C@H]32)cc1 | 13µM* | ? | . | -8% | .
CCOc1ccc(-n2c(N)c(-c3nc4ccccc4[nH]3)sc2=S)cc1 | ? | ? | ? | 2% | ?
C/C(=N\NC(=S)NC1CCCCC1)c1ccc(C#N)cc1 | -2% | -1% | 2µM* | -3% | 2.2µM*
CCCC[C@H](NC(=O)[C@H](CC(C)C)NC(=O)CNC(=O)[C@@H](NC(=O)[C@H](Cc1ccccc1)NC(=O)[C@H](CO)NC(=O)[C@@H](N)CC(=O)O)C(C)C)C(N)=O | . | . | -1% | . | 14%
COc1cnc(-c2ccccc2)nc1OC | 2% | -3% | 0% | -11% | ?
Cc1ccc(N2C(=O)CC(Sc3nccc(C)n3)C2=O)cc1 (configuration not stated) | . | . | ? | . | 18µM*
Cn1c(=O)c(C#N)c(-c2ccc(F)cc2)c2cc(C(=O)c3cc(Cl)cc(Cl)c3O)cnc21 | 14µM* | -24% | 18µM* | 1% | -73%
Cc1cc(C)c(NC(=O)CCn2c(=O)c3cccn3c3ccccc32)c(C)c1 | -9% | -22% | . | 9% | .
COc1ccccc1CNC(=O)CCCC(=O)n1ncc2cc(C)ccc21 | . | . | 4% | . | -3%
Cc1ccc(-c2nnc(Nc3cccc(Cl)c3)c3ccccc23)cc1S(=O)(=O)NCC1CCCO1 (configuration not stated) | 11% | ? | . | ? | .
